Data: PubChem BioAssay
Activity calls are given as the source filed them. Unless noted, the rule behind the calls is not given here.

How the values were obtained:
[1] = system: Wnt5a (protein binding on small-molecule microarray); assay: small molecules binding Wnt5a protein – biophysical, small-molecule microarray, 635/667 nm fluorescence, primary screen (AID 1142); settings: 635 nm fluorescence, higher = more signal;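 note: fluorescence read at 667 nm with signal to noise per printed feature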
[2] = ATP-based viability of Huh7 replicon cells – cell-based, CellTiter-Glo luminescence, basal, 48 h, cytotoxicity control for HCV replication inhibitor project, primary screen (AID 1143); settings: higher = more signal, called active from +8 up or from −8 down;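 note: Huh7 hepatoma cells carrying a hepatitis C replication reporter with no stimulus; test concentration not given here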
[3] = Pseudomonas biofilm growth suppression – PAO1 strain, BacTiter-Glo luminescence, LB-PBS, primary screen (AID 1144); settings: P. aeruginosa PAO1 biofilm, 12 h, higher = more signal
[4] = basal CRE-LacZ reporter activity in PC12 – cell-based, unstimulated, primary screen (AID 1145); settings: no forskolin, luminescence, 4.5 h, higher = more signal, called active from +8 up or from −8 down
[5] = forskolin-driven CRE-LacZ activity in PC12 – cell-based, CRE-LacZ reporter, forskolin-stimulated, primary screen (AID 1146); settings: luminescence, 4.5 h, higher = more signal, called active from +8 up or from −8 down;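 note: PC12 cells with 6xCRE LacZ reporter stimulated by forskolin 10 µM; beta-galactosidase reporter signal reflecting CREB driven transcription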
[6] = target: Streptavidin (Streptomyces avidinii) (UniProt P22629); assay: compounds binding control protein streptavidin – biophysical, small-molecule microarray, 635/667 nm fluorescence, artefact control for SMM compound annotation, primary screen (AID 1147); settings: higher = more signal;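 note: signal reflects streptavidin binding to arrayed compounds as a control protein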
[7] = probe aInhba binding on compound microarray – biochemical, small-molecule microarray, 635/667 nm fluorescence, primary screen (AID 1148); settings: higher = more signal;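 note: score merges 667nm spot fluorescence with signal-to-noise for antibody binding to printed compounds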
Torsin-1A (Homo sapiens) [8] = target: Torsin-1A (Homo sapiens) (UniProt O14656); assay: TOR1A wild-type binding on microarray – cell lysate, small-molecule microarray, lysate, 635/667 nm, primary screen (AID 1149); settings: COS7 hTOR1A-WT lysate, 635 nm fluorescence, higher = more signal
Torsin-1A (Homo sapiens) [9] = target: Torsin-1A (Homo sapiens) (UniProt O14656); assay: torsin A mutant lysate binding on microarrays – cell lysate, small-molecule microarray, COS7 lysate, 635/667 nm fluorescence, primary screen (AID 1150); settings: COS7 hTOR1A mutant lysate, 635 nm fluorescence, higher = more signal;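 note: score pools 667 nm emission and signal to noise measuring lysate protein binding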
[10] = system: Sonic hedgehog protein (Shh); assay: Sonic hedgehog microarray binding compounds – biochemical, small-molecule microarray, 635/667 nm fluorescence, primary screen (AID 1151); settings: 635 nm fluorescence, higher = more signal;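 note: Shh protein binding to compounds spotted on small-molecule microarray slides; score combines spot fluorescence intensity with signal-to-noise across triplicate slides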
[11] = optical density shifts of acrAB sulA E. coli – strain DRC41, OD650, 48 h, E. coli filamentation inducer project, primary screen (AID 1152); settings: higher = more signal, called active from +8 up or from −8 down;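 note: E. coli MC1000 strain DRC41 lacking acrAB efflux pump and sulA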
[12] = probe aLefty1 binding on compound microarray – biochemical, small-molecule microarray, 635/667 nm fluorescence, primary screen (AID 1153); settings: higher = more signal;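 note: score merges spot fluorescence with signal-to-noise ratio from the scanned slide images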
[13] = plasmodial surface anion channel blockers, osmotic lysis – cell-based, P. falciparum Indochina, OD700, 1 h, primary screen (AID 1154); settings: P. falciparum Indochina infected RBC osmotic lysis, higher = more signal, called active from +8 up or from −8 down
[14] = plasmodial surface anion channel blockers, osmotic lysis – cell-based, P. falciparum Indochina, OD700, 2 h, primary screen (AID 1155);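 note: lysis reports solute entry through the parasite surface anion channel PSAC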; settings: P. falciparum Indochina infected erythrocytes, higher = more signal, called active from +8 up or from −8 down
[15] = changes in parasitized red cell lysis, either direction – P. falciparum Indochina, OD700, 3 h, PSAC antagonist project, primary screen (AID 1156); settings: P. falciparum-infected erythrocytes, osmotic lysis, higher = more signal, called active from +8 up or from −8 down
[16] = plasmodial surface anion channel blockers, osmotic lysis – cell-based, P. falciparum Indochina, OD700, 18 h, primary screen (AID 1157); settings: P. falciparum Indochina infected erythrocytes, osmotic lysis OD700, 18 h; higher = more signal, called active from +8 up or from −8 down
[17] = S6 kinase pathway phospho-S6 level changes – cell-based, A549, cytoblot, luminescence, serum-stimulated, primary screen (AID 1158); settings: 5 h, higher = more signal;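 note: serum-stimulated A549 lung adenocarcinoma cells; signal is phosphorylated S6 detected by cytoblot immunostaining with HRP secondary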
[18] = target: NADPH oxidase 2 (Homo sapiens) (UniProt P04839); assay: compounds shifting NOX2 Amplex Red fluorescence – cell-based, HEK293-NOX2, PMA-stimulated, NOX inhibitor project, primary screen (AID 1159); settings: 45 min, higher = more signal, called active from +8 up or from −8 down; note: test concentration not given here
[19] = target: NADPH oxidase 4 (Homo sapiens) (UniProt Q9NPH5); assay: compounds shifting NOX4 Amplex Red fluorescence – cell-based, HEK293-NOX4, tetracycline-induced, NOX inhibitor project, primary screen (AID 1160); settings: HEK293-NOX4, Amplex Red H2O2 fluorescence, 45 min; higher = more signal, called active from +8 up or from −8 down
[20] = target: NADPH oxidase 5 (Homo sapiens) (UniProt Q96PH1); assay: compounds shifting NOX5 Amplex Red fluorescence – cell-based, HEK293-NOX5, NOX inhibitor project, primary screen (AID 1161); settings: HEK293-NOX5, ionomycin, 45 min, higher = more signal
Chain of NADPH oxidase 5 (Homo sapiens) (Q96PH1 whole entry, looked up): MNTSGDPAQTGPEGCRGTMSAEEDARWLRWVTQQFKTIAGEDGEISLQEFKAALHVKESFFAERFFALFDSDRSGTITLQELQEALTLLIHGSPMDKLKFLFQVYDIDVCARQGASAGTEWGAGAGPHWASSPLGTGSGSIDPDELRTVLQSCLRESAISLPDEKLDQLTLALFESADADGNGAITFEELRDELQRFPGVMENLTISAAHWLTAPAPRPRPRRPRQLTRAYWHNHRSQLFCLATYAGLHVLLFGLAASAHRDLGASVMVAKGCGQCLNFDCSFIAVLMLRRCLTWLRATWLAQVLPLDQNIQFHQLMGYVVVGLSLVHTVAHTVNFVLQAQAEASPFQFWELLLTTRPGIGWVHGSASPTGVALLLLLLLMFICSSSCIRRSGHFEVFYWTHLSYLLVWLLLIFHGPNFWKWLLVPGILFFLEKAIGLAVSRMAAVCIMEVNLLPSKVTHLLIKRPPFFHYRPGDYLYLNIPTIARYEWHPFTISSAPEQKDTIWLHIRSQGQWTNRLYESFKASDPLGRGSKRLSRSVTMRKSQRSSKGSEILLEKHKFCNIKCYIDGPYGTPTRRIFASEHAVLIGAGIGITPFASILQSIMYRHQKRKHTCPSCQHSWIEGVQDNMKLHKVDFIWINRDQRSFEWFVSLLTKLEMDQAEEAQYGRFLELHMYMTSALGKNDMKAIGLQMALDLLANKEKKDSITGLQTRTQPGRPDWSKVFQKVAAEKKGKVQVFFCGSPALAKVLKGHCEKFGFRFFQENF

Chain of Torsin-1A (Homo sapiens) (O14656 whole entry, looked up): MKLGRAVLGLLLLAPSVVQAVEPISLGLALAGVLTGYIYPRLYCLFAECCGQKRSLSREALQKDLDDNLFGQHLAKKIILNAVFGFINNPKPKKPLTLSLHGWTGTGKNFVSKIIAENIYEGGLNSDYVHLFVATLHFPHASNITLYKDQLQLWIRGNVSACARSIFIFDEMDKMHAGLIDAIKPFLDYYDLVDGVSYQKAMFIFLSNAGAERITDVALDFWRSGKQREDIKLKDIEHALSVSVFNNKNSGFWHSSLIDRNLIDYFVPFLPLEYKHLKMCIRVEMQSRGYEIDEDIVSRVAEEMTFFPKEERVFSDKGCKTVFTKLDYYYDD
Chain of Streptavidin (Streptomyces avidinii) (P22629 whole entry, looked up): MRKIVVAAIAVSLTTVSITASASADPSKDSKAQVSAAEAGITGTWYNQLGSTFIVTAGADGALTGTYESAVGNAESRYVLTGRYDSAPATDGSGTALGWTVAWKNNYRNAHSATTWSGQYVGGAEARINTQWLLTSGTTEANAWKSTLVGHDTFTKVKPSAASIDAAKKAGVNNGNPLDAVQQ
Chain of NADPH oxidase 4 (Homo sapiens) (Q9NPH5 whole entry, looked up): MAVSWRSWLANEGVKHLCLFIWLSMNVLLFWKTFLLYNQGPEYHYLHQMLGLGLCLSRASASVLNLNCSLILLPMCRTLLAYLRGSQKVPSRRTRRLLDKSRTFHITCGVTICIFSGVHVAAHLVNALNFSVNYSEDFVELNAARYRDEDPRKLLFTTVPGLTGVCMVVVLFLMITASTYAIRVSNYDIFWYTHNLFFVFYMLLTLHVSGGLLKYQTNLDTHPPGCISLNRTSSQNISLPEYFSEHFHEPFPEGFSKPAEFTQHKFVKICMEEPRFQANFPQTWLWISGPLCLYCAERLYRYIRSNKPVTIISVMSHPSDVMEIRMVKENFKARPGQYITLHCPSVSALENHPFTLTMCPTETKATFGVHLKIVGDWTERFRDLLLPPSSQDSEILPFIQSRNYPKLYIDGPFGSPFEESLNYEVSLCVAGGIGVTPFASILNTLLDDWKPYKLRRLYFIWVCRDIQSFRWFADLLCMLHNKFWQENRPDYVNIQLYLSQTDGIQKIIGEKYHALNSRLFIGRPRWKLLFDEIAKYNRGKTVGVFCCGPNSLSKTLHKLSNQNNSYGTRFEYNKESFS
Chain of NADPH oxidase 2 (Homo sapiens) (P04839 whole entry, looked up): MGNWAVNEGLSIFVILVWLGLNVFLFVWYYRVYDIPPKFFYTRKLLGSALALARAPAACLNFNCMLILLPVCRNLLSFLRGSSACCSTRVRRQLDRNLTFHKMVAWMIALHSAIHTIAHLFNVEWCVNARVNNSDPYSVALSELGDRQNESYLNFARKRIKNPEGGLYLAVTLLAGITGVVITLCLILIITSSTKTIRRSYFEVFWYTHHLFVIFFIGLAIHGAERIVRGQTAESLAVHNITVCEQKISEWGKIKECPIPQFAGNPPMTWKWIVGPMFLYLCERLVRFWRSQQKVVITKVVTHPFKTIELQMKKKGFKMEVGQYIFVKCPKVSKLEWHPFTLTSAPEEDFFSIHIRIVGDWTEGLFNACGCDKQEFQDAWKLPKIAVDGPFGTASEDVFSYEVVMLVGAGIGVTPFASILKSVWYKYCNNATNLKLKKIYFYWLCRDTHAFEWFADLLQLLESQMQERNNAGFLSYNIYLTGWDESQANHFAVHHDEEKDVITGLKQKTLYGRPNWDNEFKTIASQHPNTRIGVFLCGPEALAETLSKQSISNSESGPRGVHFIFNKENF

SMILES | composite z-score [1] | z-score [2] | z-score [3] | z-score [4] | z-score [5] | composite z-score [6] | composite z-score [7] | composite z-score (Torsin-1A (Homo sapiens) [8]) | composite z-score (Torsin-1A (Homo sapiens) [9]) | composite z-score [10] | z-score [11] | composite z-score [12] | z-score [13] | z-score [14] | z-score [15] | z-score [16] | z-score [17] | z-score [18] | z-score [19] | z-score [20]
O=C1N(CCS(=O)(=O)c2ccccc2)Cc2ccccc2C[C@@]12COC(c1ccc(OCCCO)cc1)=N2 | 0.933 | -4.36 (inactive) | 0.898 (inactive) | -0.183 (inactive) | -2.06 (inactive) | 0.758 | 0.325 | 0.701 | 0.945 | 2.03 | -2.34 (inactive) | 0.153 | 25.9 (active) | 15.1 (active) | 4.23 (inactive) | 2.14 (inactive) | -0.0579 | -5.26 (inactive) | -0.159 (inactive) | -3.16
O=C(O)[C@@]1(Cc2ccccc2)COC(c2ccc(OCCCO)cc2)=N1 | 0.0416 | 0.621 (inactive) | 0.498 (inactive) | -0.277 (inactive) | 0.0685 (inactive) | -0.345 | -0.252 | -0.162 | 1.52 | -0.555 | 0.532 (inactive) | -0.0573 | 1.36 (inactive) | -0.166 (inactive) | 0.619 (inactive) | 0.295 (inactive) | -0.521 | -0.0643 (inactive) | 0.432 (inactive) | 0.237
[N-]=[N+]=Nc1ccccc1[C@H]1OC(c2ccc(OCCCO)cc2)=N[C@@]1(Cc1ccccc1)C(=O)NCc1ccccc1 | 0.821 | -5.4 (inactive) | -0.638 (inactive) | -0.16 (inactive) | -1.26 (inactive) | 0.501 | 0.0301 | 0.104 | 0.383 | -0.272 | 1.74 (inactive) | 0.512 | 33.5 (active) | 26.9 (active) | 1.22 (inactive) | 2.33 (inactive) | 2.03 | -2.35 (inactive) | -0.275 (inactive) | -1.3
O=C(C=C(CC(O)c1cccc(Cl)c1)OCCF)OCCF (stereo not given) | -0.234 | -3.1 (inactive) | 0.117 (inactive) | 0.481 (inactive) | -0.722 (inactive) | -0.0847 | -0.267 | -0.489 | -0.167 | -0.335 | 0.597 (inactive) | -0.0694 | 1.35 (inactive) | -0.385 (inactive) | -0.0116 (inactive) | -1.67 (inactive) | 0.785 | 0.176 (inactive) | -0.15 (inactive) | 0.305
CCCc1cc2c(n1Cc1ccc(OC)cc1)C(C)C1CN(C(=O)c3ccccc3)C(C)(C(=O)OC)C21 (stereo not given) | 0.562 | -3.08 (inactive) | 0.393 (inactive) | 0.207 (inactive) | 1.52 (inactive) | 1.95 | 0.297 | 0.0326 | 0.773 | 0.0704 | -2.02 (inactive) | 1.1 | 3.99 (inactive) | 0.713 (inactive) | 1.27 (inactive) | 0.25 (inactive) | -0.57 | -1.55 (inactive) | -3.23 (inactive) | -3.28
COc1ccccc1CN1C(=O)c2ccccc2[C@](Cc2ccccc2I)(C(=O)NCCN2CCOCC2)[C@@H]1c1ccc(CO)cc1 | 0.375 | -4.52 (inactive) | 0.506 (inactive) | 0.648 (inactive) | -0.746 (inactive) | 0.593 | -0.101 | 0.301 | 0.504 | 1.48 | 0.117 (inactive) | -0.181 | 9.62 (active) | 0.349 (inactive) | -0.113 (inactive) | -0.385 (inactive) | 1.39 | -1.81 (inactive) | 0.454 (inactive) | -0.824
O=C1O[C@H](c2ccccc2)[C@H](c2ccccc2)N2[C@H]1[C@@H](C(=O)N1CCN(c3ncccn3)CC1)[C@]1(C(=O)Nc3ccc(C#CCCO)cc31)[C@H]2c1ccc(OCCO)cc1 | 1.02 | 0.505 (inactive) | -0.339 (inactive) | -0.471 (inactive) | 0.344 (inactive) | 1.19 | 0.221 | 0.949 | 0.938 | 1.39 | -0.0115 (inactive) | 0.473 | 4.32 (inactive) | 1.18 (inactive) | 0.588 (inactive) | 0.585 (inactive) | 0.034 | 1.11 (inactive) | 0.57 (inactive) | 0.951
COCCOC(=O)N1C(=O)[C@@]2(c3cc(C#Cc4ccc(OC)cc4)ccc31)[C@H](C(=O)N1CCc3cc(OC)c(OC)cc3C1)[C@H]1C(=O)O[C@H](c3ccccc3)[C@H](c3ccccc3)N1[C@@H]2c1ccc(OCCO)cc1 | 0.4 | -0.831 (inactive) | -0.959 (inactive) | -1.27 (inactive) | -0.194 (inactive) | 0.364 | 0.124 | 0.666 | 0.528 | 1.69 | 0.59 (inactive) | 0.0391 | 6.15 (inactive) | 2.99 (inactive) | 1.69 (inactive) | 1.42 (inactive) | 0.228 | -0.306 (inactive) | -1.58 (inactive) | -0.623
C=CCC(OC(C)=O)[C@@H]1[C@@H](N(Cc2cccc3ccccc23)C(=O)c2ccc(C)cc2)c2cc(OCCCO)ccc2N1C(=O)c1ccc2ccccc2c1 (stereo not given in full) | 0.0228 | -0.487 (inactive) | -0.412 (inactive) | 1.22 (inactive) | 0.197 (inactive) | 0.128 | 0.0797 | 0.196 | 0.792 | 0.788 | 2.04 (inactive) | 0.25 | 0.306 (inactive) | -0.171 (inactive) | -1.1 (inactive) | -0.888 (inactive) | 1.86 | -1.14 (inactive) | 0.935 (inactive) | 2.64
